# A selection: hits, their analogues and other compounds. The true share with any hit is near 8.1%.
# SW480 rereplic: induces DNA re-replication in SW480 colon adenocarcinoma cells; SW480 DNA re-replication, Hoechst DNA content imaging, 48 h; Potency, µM (titrated, usually from 46.1 µM), without a hit: at the highest dose re-replication activation, actives largely listed as activators; 340,000 tested, 1.8% active; AID 624297; further: % of control where 0% means no effect; nearly all actives have a fitted effect of over 55% in size
#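 DNA re-replication was detected as more nuclei of elevated Hoechst intensity after 48 hr exposure to compound (23 nL pinned per well of 250 cells).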
# KB-V1 cytotox: KB-V1 MDR subline cytotoxicity. KB-V1 MDR cells viability, CellTiter-Glo, 72 h. Potency, µM (doses to about 46.1 µM), hits mostly cytotoxic. 400,000 tested, 3.4% active. AID 1347076; further: on the % scale 0 is the no-effect control and ±100 the full control effect; nearly all actives have a fitted effect of over 60% in size
#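 In this primary screen, KB-V1 cells overexpressing P-gp are incubated with library compounds (lowest to highest concentration) for 72 h at 37 degrees C before a luminescent ATP viability read.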
# MCF10A rerep: induces DNA re-replication in MCF 10a normal breast cells; MCF 10A DNA re-replication, Hoechst nuclear intensity, 48 h; Potency, µM (series often up to 46.1 µM), for inactives: top-dose activity, positive = re-replication, most hits filed as activators; 350,000 tested, 2.9% active; AID 624296; further: % of control where 0% means no effect; nearly all actives have a fitted effect of over 50% in size
# ELG1 DNA repair: inhibitors of ELG1-dependent DNA repair in HEK293T cells | HEK293T ELG1-luciferase reporter, luminescence, 16 h; DNA damage induced by 5-fluorouridine | Potency, µM (top dose mostly 46.1 µM), without a hit: at the top dose activity change, negative = inhibition, actives largely listed as inhibitors | 330,000 tested, 2.3% active | AID 504467; further: on the % scale 0 is the no-effect control and ±100 the full control effect; nearly all actives have a fitted effect of over 55% in size
#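 Overnight (16 hr) co-exposure of 2,000 cells/well to 5-fluorouridine and compound at 37 °C preceded detection. Luciferase was quantified via ONE-Glo luminescence; loss of signal denotes inhibition.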
# KB-3-1 cytotox: KB-3-1 parental cell cytotoxicity | KB-3-1 viability, CellTiter-Glo ATP luminescence, 72 h | Potency, µM (highest dose often 46.1 µM), most hits filed as cytotoxic | 400,000 tested, 1.4% active | AID 1347075; further: on the % scale 0 is the no-effect control and ±100 the full control effect; nearly all actives have a fitted effect of over 60% in size
#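 Viability of parental KB-3-1 cells, measured by CellTiter-Glo luminescence, followed a 72 h incubation at 37 °C with pinned compounds in phenol-red-free DMEM containing 10% FBS.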
# * marks the source's active call; other numbers are inactive results; i = inactive; ? = inconclusive; . = no result shown. The call rests on the fitted dose curve; in most records, active means well fitted curve in the direction sought with a large enough effect; inconclusive means small, poorly fitted or top-dose-only effect, or another doubt; inactive means no such curve, though single readings can be large; an effect the other way counts as inactive or inconclusive. Potency means the concentration at half of the fitted maximal effect.
SMILES,SW480 rereplic,KB-V1 cytotox,MCF10A rerep,ELG1 DNA repair,KB-3-1 cytotox
Cn1c(=O)c2c(nc(C3CC4C5CCC(C5)C4C3)n2C)n(C)c1=O (stereo not drawn),-2%,15µM*,13%,.,i
COC(=O)n1c(=O)oc2cc(S(=O)(=O)N3CCCCC3)ccc21,-4%,?,-6%,-2%,i
COc1cccc(Cn2c(=S)[nH]c3ccc(N4CCOCC4)cc3c2=O)c1,?,3.7µM*,?,-6%,i
CC1=NN(C(N)=S)C(=O)C1N=Nc1ccc(Cl)cc1 (stereo not drawn),18µM*,?,9%,?,?
CCN1C(=O)C(=O)N(CC(=O)c2cc(C)n(C3CC3)c2C)C1=O,0%,i,4%,?,i
CC(C)CC(NS(=O)(=O)OCC(Cl)(Cl)Cl)c1ccccc1 (stereo not drawn),-1%,23µM*,?,-10%,i
O=S(=O)(c1ccc(Oc2ncnc3scc(-c4ccccc4)c23)cc1)N1CCOCC1,10%,?,21µM*,?,?
CCn1c(SCc2nc3ccccc3s2)nnc1-c1cccs1,-1%,?,13%,?,i
O=C(OCC(=O)N1CCCC1)c1cc(=O)c2ccccc2o1,-6%,i,?,?,i
Cc1nc(C(=O)NC2CC2)sc1C1(C)CC(c2cccc([N+](=O)[O-])c2)=NO1 (stereo not drawn),-7%,i,18%,-20%,i
CC(C)OP(=O)(c1ccc(N(C)C)cc1)C(Nc1ccccc1)c1ccccc1 (stereo not drawn),?,?,-13%,0%,i
CCCCCCN1C[C@H](n2cc(COC(=O)c3ccccc3)nn2)[C@@H](O)C[C@@H]1c1ccc(OC)cc1,.,i,.,.,i
COc1ccc2c(C)cc(SCC#N)nc2c1,-1%,i,?,-12%,i
Clc1ccccc1CN1CCc2nc(N3CCN(c4ncccn4)CC3)ncc2C1,.,18µM*,.,.,?
CC(=O)c1cccc(NC(=S)NNC(=O)c2ccco2)c1,-2%,i,13%,?,i
Cc1ccc(C(=O)NCC(=O)Nc2cccc(S(=O)(=O)NC3=NCCCCC3)c2)cc1C,-1%,i,0%,-2%,i
C[C@H](CO)N1C[C@H](C)[C@@H](CN(C)Cc2ccc3c(c2)OCO3)Oc2c(NC(=O)C3CCCCC3)cccc2C1=O,?,i,?,-5%,?
Cc1nc(NS(=O)(=O)c2ccccc2)sc1NC(=O)Nc1ccccc1,2%,?,-9%,22%,i
CCN(CC(=O)Nc1sc2c(c1C#N)CCC(C)C2)CC(=O)NC1CCS(=O)(=O)C1 (stereo not drawn),?,i,2%,18µM*,i
CC(C)Cn1c(=O)c2ccccc2n2c(SCC(=O)N3c4ccccc4CC3C)nnc12 (stereo not drawn),2%,1.8µM*,2%,?,i
O=C(c1ccccc1)c1ccccc1C(=O)c1ccccc1,?,i,18%,-10%,i
O=C(CCCl)Nc1nnc(SCC(=O)NC2CCCC2)s1,8.2µM*,i,18µM*,-6%,i
O=C(Nc1nccs1)c1cccc(N2C(=O)c3cccc4c([N+](=O)[O-])ccc(c34)C2=O)c1,7.3µM*,?,3.7µM*,1%,?
CCOc1ccc(C(=O)NCC(=O)OCc2c(C)noc2C)cc1OCC,26%,?,20%,9%,i
Cc1ccc(C(=O)NCC(=O)NCC(=O)OCC(=O)c2ccc(F)cc2)cc1,?,?,0%,5%,i
COc1cccc(Cn2cnc(-c3ccccc3OC)c2-c2cccs2)c1,.,i,.,.,?
COCCCNC(=O)c1ccc(Cn2c(=O)c3ccccc3n(Cc3ccccc3C#N)c2=O)cc1,21%,i,23µM*,?,?
COc1ccc(S(=O)(=O)c2c(Nc3c(C)cccc3C)sc(C(=O)c3ccc4c(c3)OCO4)c2N)cc1,.,?,.,.,3.7µM*
O=C(NCc1nnnn1-c1ccc(F)cc1)c1ccc([N+](=O)[O-])o1,?,?,?,?,18µM*

# Bioassay records (PubChem)
